This is a sample that favours compounds with a hit; in the whole collection about 9.9% have one here.
ALDH1A1 inh: ALDH1A1 (human) enzyme inhibition. P00352. Purified ALDH1A1, NADH fluorescence, propionaldehyde substrate. Potency, µM (highest dose often 75.3 µM), actives largely listed as inhibitors. 220,000 tested, 7.3% active. AID 1030
Tau fluor counter: counter-screen for tau fibril formation inhibitors. tau K18 P301L Alexa594 fluorescence, heparin fibrillization. Potency, µM (highest dose often 57.7 µM). 280,000 tested, 0.93% active; active = well fitted curve in the direction sought with a large enough effect; inconclusive = small, poorly fitted or top-dose-only effect, or another doubt; inactive = no such curve, though single readings can be large; an effect the other way counts as inactive or inconclusive; also: nearly all actives have a fitted effect of over 55% in size
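Human tau K18 P301L (15 uM unlabeled, 0.24 uM Alexa 594-labeled) in 100 mM sodium acetate pH 7 with 20 uM heparin, 6 hr at 37 C. ThT 30 uM added, 1 hr ambient; Alexa 594 FP and total fluorescence read at 555/632 nm.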
HPGD block: HPGD (human) dehydrogenase inhibition; P15428; purified HPGD, NADH fluorescence kinetic, PGE2 substrate; Potency, µM, actives largely listed as inhibitors; 150,000 tested, 4.3% active
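NADH formation kinetics: reaction with 30 uM PGE2 and 1 mM NAD+ (final), 20 nM enzyme, Tris-HCl pH 8 with Tween 20, after 15 min compound preincubation at room temperature. Fluorescence change, last versus first of five reads.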
Tau fibril ThT: blocks human tau fibril formation measured by thioflavin T; recombinant tau K18 P301L, heparin-induced fibrillization, ThT fluorescence; Potency, µM (series often up to 57.4 µM), usual class: inhibitors; 270,000 tested, 2.1% active; active = well fitted curve in the direction sought with a large enough effect; inconclusive = small, poorly fitted or top-dose-only effect, or another doubt; inactive = no such curve, though single readings can be large; an effect the other way counts as inactive or inconclusive; also: nearly all actives have a fitted effect of over 55% in size
Target sequence (P10636 561-689 P618L limits assumed): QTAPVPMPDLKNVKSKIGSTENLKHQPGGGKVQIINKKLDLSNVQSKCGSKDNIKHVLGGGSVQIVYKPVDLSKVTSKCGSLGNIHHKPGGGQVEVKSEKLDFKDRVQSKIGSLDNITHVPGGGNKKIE
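ThT emission at 510 nm, taken 1 hr after adding 30 uM dye, quantifies aggregates formed when 20 uM heparin acts on human tau K18 P301L for 6 hr at 37 C.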
KDM4E inh: JMJD2E (human) inhibition; JMJD2E catalytic domain, FDH-coupled NADH fluorescence (FDH is formaldehyde dehydrogenase); Potency, µM (titrated, usually from 57.1 µM), usual class: inhibitors; 230,000 tested, 1.6% active; also: nearly all actives have a fitted effect of over 50% in size
Target sequence (B2RXH2 1-337 limits assumed): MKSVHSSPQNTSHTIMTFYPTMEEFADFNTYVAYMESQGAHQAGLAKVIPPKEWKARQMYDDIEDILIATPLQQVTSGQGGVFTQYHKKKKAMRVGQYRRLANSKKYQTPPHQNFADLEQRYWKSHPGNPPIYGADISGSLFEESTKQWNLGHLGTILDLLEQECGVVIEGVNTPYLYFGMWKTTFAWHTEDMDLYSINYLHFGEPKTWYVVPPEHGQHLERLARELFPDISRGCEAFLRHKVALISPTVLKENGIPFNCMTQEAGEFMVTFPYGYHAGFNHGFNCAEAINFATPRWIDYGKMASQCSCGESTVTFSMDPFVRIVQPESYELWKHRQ
Tau fibril FP: blocks human tau fibril formation measured by polarization; K18 P301L tau heparin fibrillization, Alexa594 FP, 6 h; 280,000 tested, 0.39% active; Potency, µM (top dose mostly 57.7 µM), actives largely listed as inhibitors; AID 1468; active = well fitted curve in the direction sought with a large enough effect; inconclusive = small, poorly fitted or top-dose-only effect, or another doubt; inactive = no such curve, though single readings can be large; an effect the other way counts as inactive or inconclusive; also: nearly all actives have a fitted effect of over 55% in size
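Steps: dispense K18 P301L tau (15 uM plus 0.24 uM Alexa 594 tracer, final) in pH 7 sodium acetate; add compound; add heparin (20 uM final); incubate 6 hr, 37 C; add ThT (30 uM final); after 1 hr ambient, read FP.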
Hits are given with their value; - = inactive; ? = inconclusive; . = not tested or not shown; ! = a repeat was not active; [ ] = another dose, or the depositor's remark. Unless noted, calls follow the shape of the dose curve; as a rule, active = well fitted inhibition curve with a large enough effect (not every such curve was filed as active); inconclusive = small, poorly fitted or top-dose-only effect, or another doubt; inactive = no such curve, though single readings can be large or run the other way.

SMILES | ALDH1A1 inh | Tau fluor counter | HPGD block | Tau fibril ThT | KDM4E inh | Tau fibril FP
CC(C)CC(=O)N(Cc1ccccc1)S(=O)(=O)c1ccc2c(c1)oc(=O)n2C | . | - | . | - | . | -
CCCNC(=O)c1c(C)nn(-c2cccc(C)c2)c1-n1cccc1 | . | - | . | - | . | -
COc1ccc(CN(C(=O)Cc2c[nH]c3ccccc23)C(C(=O)NC2CCCCC2)c2ccc(C)o2)cc1 (stereo unspecified) | 6.31µM | - | - | - | - | -
COc1ccccc1CN1CCCC2(CCN(C(C)=O)CC2)C1 | - | . | - | . | . | .
NC(=S)N/N=C/c1c(O)ccc2ccccc12 | . | ? | . | . | 7.1µM | -
COCCNC(=O)/C(C#N)=C/c1ccc(OC(=O)c2cccs2)c(OC)c1 | ? | - | . | ? | - | -
CCN(CC)CCCN1C=C2C(=O)C(C)(OC(=O)CCc3ccccc3)C(=O)C=C2C=C1c1ccc(C#N)cc1 (stereo unspecified) | -[13.5 µM] | ? | - | 13µM! | ? | ?
CCOC(=O)CCN1C(=O)[C@@H]2[C@H]3C(=CC[C@H]2C1=O)C(=O)[C@H]1O[C@H]1[C@H]3O | ? | -[11.6 µM] | . | 4µM | . | ?
O=C1/C(=N\S(=O)(=O)c2cccs2)C([n+]2ccc(CCCc3ccccc3)cc2)=C([O-])c2ccccc21 | ? | ? | . | 2.8µM | - | -
Cc1cc(/C=C2\SC(=Nc3ccccc3)NC2=O)c(C)n1-c1ccc(S(N)(=O)=O)cc1 | 28µM | ? | - | ? | ? | -
Cn1nc(C(=O)NC(C)(C)C)c2ccccc21 | - | - | - | - | - | -
CC(=O)c1ccc(N(C)C)cc1 | - | - | - | - | - | -
COc1nc(OC)nc(N2CCC(C(=O)Nc3cccc4c3CCCC4)CC2)n1 | - | - | - | ? | - | -
O=C(O)c1ccccc1CSc1nnc2c(n1)[nH]c1ccccc12 | - | - | . | - | - | -
CC1(C)CC(=O)C(C(C2=C(O)CC(C)(C)CC2=O)c2ccc([N+](=O)[O-])cc2)C(=O)C1 (stereo unspecified) | ? | - | . | ? | - | ?
COc1cc(C(=S)N(C)C)ccc1O | 10µM | - | 18µM | ? | - | -
Cc1cc(Nc2ccc(Cl)cc2)n(-c2cccc(Cl)c2)n1 | - | ? | - | ? | - | -
Cc1ccc2nc(/C(C#N)=C/c3ccc(-c4cccc(Cl)c4)o3)[nH]c2c1 | . | ? | . | - | . | -
COc1ccc(Nc2nc(-c3ccccc3F)nc3ccccc23)cc1OC | . | 10µM[quencher] | . | ? | . | -
Oc1ccc(N2CCN(c3nc(-c4cccs4)nc4ccccc34)CC2)cc1 | . | 14.1µM[quencher] | . | . | ? | -
O=C1C2C3C=CC(CC3)C2C(=O)N1c1ccccc1[N+](=O)[O-] (stereo unspecified) | ? | - | . | - | - | -
N#Cc1c(N)sc2c1CCCCCC2 | ? | ? | . | ? | - | -
Cc1ccc(NCC(=O)c2ccccc2)cc1Cl | 20µM | - | - | ? | - | -
CC(=O)N(C(C)=O)n1c(C)nc2sc3c(c2c1=O)CCCC3 | - | - | . | ? | - | -
O=C(C1CCCO1)N1CCN(c2c3c(nc4cc(-c5ccc(F)cc5)nn24)CCC3)CC1 (stereo unspecified) | 22µM | - | ? | - | - | -
SMILES | ALDH1A1 inh | Tau fluor counter | HPGD block | Tau fibril ThT | KDM4E inh | Tau fibril FP
COc1ccc(C(=O)N2CCCCC2CCN2CCOCC2)cc1 (stereo unspecified) | . | - | . | - | . | -
Cc1cccc(C)c1NC(=O)CN(c1ccccn1)S(=O)(=O)c1ccccc1 | ? | - | . | - | ? | -
COc1cc(/C=C(\C#N)C(=O)NC2CCCCC2)ccc1OCc1ccc(C(=O)O)cc1 | 14.1µM | - | . | - | - | -
COc1ccc(OC)c(Nc2nc(-c3ccccc3O)nc3ccccc23)c1 | - | ? | . | - | - | -
S=C(Nc1ccc(Br)cc1Cl)Nn1cnnc1 | 7.94µM | - | . | - | - | -
Cc1[nH]c2ccccc2c1CCN(Cc1cccnc1)C(=S)Nc1ccc(F)cc1 | ? | ? | . | - | - | -
CCN(C(=O)c1cc2cc(Br)cc(OC)c2oc1=O)c1ccccc1 | . | - | . | ? | . | -
